Bioassay records from PubChem.
UHRF1 binding = UHRF1 methylated DNA binding inhibitors, primary screen, counter-screen for MBD2 inhibitor project, biochemical, TR-FRET, human UHRF1, single concentration; E3 ubiquitin-protein ligase UHRF1 (Homo sapiens), Q96T88; AID 687016, 2013; inhibition, % at 4.4 µM; UHRF1 binding to methylated oligo; 370,000 compounds, 0.75% hits; in the data active means inhibition above about 21%;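 further: UHRF1 SRA domain binding a hemimethylated CpG hairpin DNA probe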
DNMT1 block = human DNMT1 methyltransferase inhibitors, primary screen, biochemical, molecular beacon, fluorescence, HinP1I cleavage, uHTS; DNA (cytosine-5)-methyltransferase 1 (Homo sapiens), P26358; inhibition (reported as % activation of signal), % at 10 µM; 360,000 compounds, 0.83% hits; in the data active means inhibition above about 50%
MBD2 DNA inh = inhibitors of MBD2 binding to methylated DNA, primary screen, biochemical, TR-FRET, DNA-binding domain, human; Methyl-CpG-binding domain protein 2 (Homo sapiens), Q9UBB5; MBD2 binding to methylated oligonucleotide; inhibition, % at 4.4 µM; 370,000 compounds, 0.31% hits; in the data active means inhibition above about 13%
LEDGF integ inh = blockers of LEDGF/p75-dependent integrase strand transfer – biochemical, TR-FRET, high throughput, primary screen. TR-FRET IN-LEDGF/p75 DNA integration, Eu/Cy5. inhibition, % at 3.7 µM. 370,000 compounds, 0.64% hits;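 active means inhibition above the screen-wide mean plus 3 SD, cut at about 13% in these data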;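 further: signal is the Cy5 over europium emission ratio at 671 and 618 nm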
PG9 binder = binders of HIV-1 gp120 antibody PG9, primary screen, biochemical, TR-FRET | TR-FRET gp120-PG9 antibody binding | inhibition, % at 6.7 µM | 360,000 compounds, 0.43% hits | AID 624416, 2012; in the data active means inhibition above about 8.5%
rCAG RNA binder = binders of r(CAG) RNA repeats, primary screen, biochemical, fluorescence; 370,000 compounds, 1.3% hits; AID 651821, 2012; r(CAG) RNA repeat, TO-PRO-1 dye displacement fluorescence; inhibition, % at 3 µM;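 active means inhibition above the plate cutoff, the mean of all test compounds on that plate plus 3 SD, cut at about 35% in these data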;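 further: higher means more dye released from RNA so lower well fluorescence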
rCAG bind conf = small molecules binding CAG repeat RNA – biochemical, fluorescence, confirmation; shares compounds with rCAG RNA binder; r(CAG) RNA repeat, TO-PRO-1 dye displacement fluorescence; inhibition, % at 3 µM; 4,300 compounds, 70% hits; AID 652065, 2013;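 active means inhibition above a per-plate cutoff, the mean inhibition of sample wells plus 3 SD, cut at about 35% in these data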;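 further: loss of TO-PRO-1 fluorescence as compound displaces dye from 1x1 AA loop RNA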
DNA CAG counter = displacement of TO-PRO-1 from CAG DNA duplex, counter-screen for rCAG RNA repeat binder project, biochemical, fluorescence, TO-PRO-1 dye, d(CAG) DNA oligo; shares compounds with rCAG RNA binder; d(CAG) DNA oligo TO-PRO-1 dye displacement; inhibition, % at 3 µM; 4,300 compounds, 94% hits; AID 652068, 2013;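 active means inhibition above its plate's cutoff, the mean test-well inhibition plus 3 SD, cut at about 4.8% in these data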;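 further: hits displace the dye from DNA and so lower well fluorescence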
DNA CAG DR = inhibitors of DNA CAG/GTC TO-PRO-1 complex, dose response, counter-screen for rCAG RNA repeat binder project, biochemical, fluorescence, TO-PRO-1 dye; shares compounds with rCAG RNA binder; DNA CAG/GTC duplex TO-PRO-1 dye displacement fluorescence; IC50, µM; 250 compounds, 20% hits; in the data active means IC50 below about 10 µM
Numbers stand for hits; – = inactive; · = no result given. In the library only some 3.5% were active in any assay of this set; here they are far more common.

SMILES | UHRF1 binding | DNMT1 block | MBD2 DNA inh | LEDGF integ inh | PG9 binder | rCAG RNA binder | rCAG bind conf | DNA CAG counter | others
Cc1ccc(S(=O)(=O)Nc2c(C(=O)O)[nH]c3ccccc23)cc1C | – | – | – | – | – | 46.4 | – | 11.3
Cc1ccc2c(c1)CCCN2S(=O)(=O)c1cccc(C(=O)Nc2ccccc2C(=O)O)c1 | – | – | – | – | – | 83.5 | 84.6 | 63.0
O=C1OC(CC(=O)N(Cc2nnc(-c3ccccc3Cl)o2)C2CC2)c2ccccc21 (configuration not stated) | – | – | – | – | – | – | · | ·
CCOC(=O)N1CCC(NC(=O)c2cc3sccc3n2CC)CC1 | – | – | – | – | – | – | · | ·
CC(=O)c1ccc(OCc2c(-c3ccccc3)nnn2CC(=O)NS(=O)(=O)c2ccc(C)cc2)cc1 | – | – | – | – | – | 48 | 60 | 15
C[C@@H]1CN(C(=O)OC(C)(C)C)CCN1c1ccc(Br)c(C#N)c1 | – | · | – | – | – | – | · | ·
Cc1cccc(-n2nnnc2SCC(=O)Nc2ccc(N3CCN(C)CC3)cc2)c1 | – | – | – | – | – | – | · | ·
O=C1CS/C(=N/N=C/c2ccc(OS(=O)(=O)c3ccccc3)cc2)N1 | – | – | – | – | – | 39.9 | 37.8 | 9.7
Cc1ccc([N+](=O)[O-])cc1S(=O)(=O)Nc1ccc(-c2ccc(N3CCCC3)nn2)cc1 | – | – | – | – | – | 37.4 | 43.5 | 15.5
N=C1SC(c2ccccc2)C(=O)N1c1ncc(Cc2ccccc2Cl)s1 (configuration not stated) | – | – | – | – | – | 58.0 | 71.9 | 31.5 | DNA CAG DR=–
Cc1cccc(-c2noc(-c3csc([C@@H]4C[C@H](O)[C@@H](CO)O4)n3)n2)c1 | – | – | – | – | – | – | · | ·
CCCCCCCCN1[C@@H](CC(=O)O)c2ccc(C(F)(F)F)cc2S1(=O)=O | – | – | – | – | – | 52.3 | – | –
O=C(O)c1ccccc1Nc1ccc([N+](=O)[O-])cc1C(=O)O | – | – | – | – | – | – | · | ·
CCCN1CCS(=O)(=O)N(Cc2cn(Cc3ccc(F)cc3)nn2)C(C(=O)OC)C1 (configuration not stated) | – | · | – | – | · | – | · | ·
COc1ccc(S(=O)(=O)NC(C)c2ccc3c(c2)OCCO3)cc1 (configuration not stated) | – | – | – | – | – | – | · | ·
CC(=O)Nc1ccc(C=NNc2ccc(S(=O)(=O)Nc3ccccc3C(=O)O)cc2[N+](=O)[O-])cc1 | – | – | – | – | – | 88.5 | 91.8 | 73.7
O=[N+]([O-])c1ccc2[nH]cc(S(=O)(=O)N3CCN(c4cccc(Cl)c4)CC3)c2c1 | – | – | – | – | – | 43 | 37 | 20
COc1ccc(CN2CCN(Cc3ccc(C(F)(F)F)cc3)CC2)c(OC)c1 | – | – | – | – | – | – | · | ·
OC(Cc1ccccc1Br)c1ncc(-c2cccc(C(F)(F)F)c2)[nH]1 (configuration not stated) | – | – | – | – | – | – | · | ·
Cc1ccc(S(=O)(=O)Nc2ccc(Br)cc2C(NCC(=O)O)c2ccccc2)cc1 (configuration not stated) | – | – | – | – | – | 73 | 75 | 26 | DNA CAG DR=–
COc1cc(/C=C2/SC(=NCc3ccccc3)N(Cc3ccccc3)C2=O)ccc1O | – | – | – | – | – | 38.1 | 41.8 | 23.0
C/C(=N\OCc1ccc(C#N)cc1)c1ccc(S(=O)(=O)N(C)C)cc1 | – | – | – | – | – | – | · | ·
Cc1ccc(S(=O)(=O)/N=C2/NC(=O)/C(=C/c3ccccn3)S2)cc1 | – | – | – | – | – | 45 | 37 | 10
O=[N+]([O-])c1ccc(Cl)c(S(=O)(=O)Nc2cccc(-c3ccc(N4CCCC4)nn3)c2)c1 | – | – | – | – | – | 47.1 | 51.6 | 18.4
CCOc1cc(/C=C2/SC(=S)N(CC(=O)O)C2=O)ccc1OC(=O)c1cccs1 | – | – | – | – | – | 58 | 71 | 30 | DNA CAG DR=–
SMILES | UHRF1 binding | DNMT1 block | MBD2 DNA inh | LEDGF integ inh | PG9 binder | rCAG RNA binder | rCAG bind conf | DNA CAG counter | others
Cn1nnnc1SCC(=O)NCc1ccco1 | – | – | – | – | – | – | · | ·
C=CCNC(=S)NN(c1ccccc1)c1ccccc1 | – | – | – | – | – | – | · | ·
CC(=O)Nc1cccc(/C(C)=N/Nc2ccc(S(=O)(=O)Nc3ccccc3C(=O)O)cc2[N+](=O)[O-])c1 | – | – | – | – | – | 85.3 | 94.1 | 80.4
O=[N+]([O-])c1ccc(-c2nc(Nc3cccc(O)c3)c3ccccc3n2)cc1 | – | – | – | – | – | 48 | – | 13
CCCNC(=O)C[C@H]1CC[C@@H]2[C@H](COC[C@@H](O)CN2C(=O)c2ccccn2)O1 | – | · | – | – | – | – | · | ·
COc1cc(C=NNc2ccc(S(=O)(=O)Nc3ccccc3C(=O)O)cc2[N+](=O)[O-])ccc1O | – | – | – | – | – | 89.9 | 90.5 | 68.7
COc1cccc(CNC(=O)c2ccc(CS(=O)(=O)Cc3ccc(C)cc3)o2)c1 | – | – | – | – | – | – | · | ·
OCCNc1ncnc2c1ncn2[C@H]1CN(Cc2ccco2)C[C@@H](CO)O1 | – | – | – | – | – | – | · | ·
O=[N+]([O-])c1ccccc1S(=O)(=O)Nc1cccc(-c2ccc(N3CCCC3)nn2)c1 | – | – | – | – | – | 36.4 | – | 9.6
O=C(Nc1nccs1)c1cnc2sccn2c1=O | – | – | – | – | – | – | · | ·
Cc1sc2nc(CN3CCOCC3)nc(NS(=O)(=O)c3cc(Cl)ccc3Cl)c2c1C | – | – | – | – | – | 53.3 | 46.1 | 10.4
CN(Cc1ccccc1)C(=O)c1csc([C@@H]2C[C@H](O)[C@@H](CO)O2)n1 | – | – | – | – | – | – | · | ·
COc1ccc(S(=O)(=O)/N=C2/NC(=O)/C(=C\c3ccco3)S2)cc1 | – | – | – | – | – | 65 | 44 | 12
